In all, about 330,000 compounds went through this assay and about 2,600 (0.79%) were called active.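 How the source made its calls: active means mean ATP rescue above about 67%, or every replicate alone reaching that limit (limit read from the data, passing the limit was not always enough); inconclusive means no clear call, values can overlap the other calls; inactive means mean under the limit and some replicate under it.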 The sample as a whole holds a higher share of actives than the screen did.

The assay in a line: suppressors of statin myotoxicity in C2C12 myotubes, primary screen, cell-based, single point, plate reader (AID 602340).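 Further: myotubes were challenged with 10 µM simvastatin during compound exposure.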 The following applies: C2C12 myotubes + simvastatin, ATP luminescence, 48 h; at 7.49 µM; active compounds read high; scaled: DMSO 0, geranylgeraniol control 100.
`COc1ccc(S(=O)(=O)Nc2cccc3c2O[C@@H](CN(C)C(=O)Nc2ccccc2)[C@@H](C)CN([C@H](C)CO)C3=O)cc1`: the rescue of ATP level is -38.3% (inactive).
For `COC(=O)c1sc(N2CCN(Cc3ccccc3)CC2)nc1N`, the rescue of ATP level is 8.62% (inactive).
For `COc1ccc(-c2cc(C(=O)n3cnc4ccccc43)c3ccccc3n2)cc1` the value was 87.1% (active); for `COC(=O)c1cnn2c(C(F)(F)F)cc(-c3ccco3)nc12`, 0.418% (inactive); for `CN1c2ccc(-c3ccccc3)cc2[C@@H]2[C@@H](CCN2C(=O)NC2CCCC2)[C@H]1CO`, -5.4% (inactive).
In the case of `CCC1(CC)NC(=O)N(CC(=O)OCC(=O)NC(=O)c2ccccc2)C1=O` it was -1.1% (inactive); in that of `CCC(=O)Nc1ccc(C(=O)NNC(=O)c2ccc(Cl)cc2)cc1`, -2.53% (inactive).
Turning to `CCCCOC(=O)Nc1sc2nc(C)cc(C)c2c1-n1cccc1`, the rescue of ATP level is 66.9% (active).
In the case of `C[C@@H]1CN([C@H](C)CO)C(=O)c2cc(C#Cc3ccncc3)cnc2O[C@H]1CN(C)Cc1ccncc1` it was -5.15% (inactive); in that of `CC1(C(=O)O)CCCN(C(=O)/C=C/c2ccccc2)C1` (stereo not drawn), 2.47% (inactive).
Consider `CO[C@@H]1CN(C)C(=O)c2cc(NS(=O)(=O)c3ccc(C)cc3)ccc2OC[C@H](C)N(Cc2nccs2)C[C@@H]1C`, for which the rescue of ATP level is 1.93% (inactive).
Turning to `Cc1c(C(C)(C)O)[nH]c2ccc(C#N)cc12`, the rescue of ATP level was 81.3% (active).
Turning to `C[C@@H](NC(=O)[C@H]1[C@H](CO)[C@H]2Cn3c(cccc3=O)[C@@H]1N2Cc1cccnc1)c1ccccc1`, the rescue of ATP level was -8.14% (inactive).
For `CCCNC(=O)C[C@H]1CC[C@@H]2[C@H](COC[C@H](O)CN2CC2CCCCC2)O1` the value was -0.493% (inactive).
Regarding `OCCCNc1nc(-c2ccccc2)c2cc(Cl)ccc2n1`, the rescue of ATP level was 1.1% (inactive).
For `C[C@H]1CN([C@@H](C)CO)C(=O)Cc2cc(NC(=O)CCCN(C)C)ccc2O[C@@H]1CN(C)Cc1ccc(-c2ccccc2)cc1` the value was 17.6% (inactive); for `Cc1ccc(S(=O)(=O)Nc2ccc3c(c2)CC(=O)N([C@@H](C)CO)C[C@H](C)[C@H](CN(C)Cc2ccccc2)O3)cc1`, 21.7% (inactive).
Consider `C[C@H](CO)N1C[C@H](C)[C@@H](CN(C)Cc2ccc(Cl)c(Cl)c2)Oc2ccc(NC(=O)Cn3cnnn3)cc2CC1=O`, for which the rescue of ATP level is 88.7% (active).
In the case of `Cn1c(N)c(C(=O)COC(=O)c2ccc3ccccc3c2)c(=O)n(C)c1=O` it was -2.95% (inactive); in that of `C[C@@H]1CN([C@@H](C)CO)C(=O)c2cccc(NC(=O)Nc3ccc(F)cc3)c2O[C@@H]1CN(C)C(=O)Nc1ccccc1`, 7.96% (inactive).
In the case of `CCCCCC(=O)Nc1ccc(S(=O)(=O)Nc2ccc(Cl)nn2)cc1` it was -2.2% (inactive); in that of `CCS(=O)(=O)N1[C@H](CO)[C@@H](c2ccc(C#CC(C)C)cc2)[C@@H]1C#N`, -1.94% (inactive); in that of `O=C(Nc1ccccc1)N1C[C@H]2[C@@H](c3ccccc31)[C@H](CO)N2Cc1ccc(F)cc1`, 3.11% (inactive).
For `CO[C@@H]1CN(C)C(=O)c2ccc(NC(=O)C3CC3)cc2OC[C@@H](C)N(Cc2ccncc2)C[C@@H]1C` the value was 6.35% (inactive); for `CCC(CC)c1nnc(NC(=O)C2CCN(C(=O)c3ccco3)CC2)s1`, -3.16% (inactive); for `C[C@H](CO)N1C[C@H](C)[C@@H](CN(C)Cc2ccc(-c3ccccc3)cc2)Oc2ccc(NC(=O)CCC(F)(F)F)cc2CC1=O`, 74.7% (active).
With `CO[C@@H]1CN(C)C(=O)c2cc(NC(=O)c3cccc(F)c3)ccc2OC[C@H](C)N(C)C[C@@H]1C`, the rescue of ATP level was 6.21% (inactive).
In the case of `COCC(=O)Nc1ccc2c(c1)[C@@H]1C[C@H](CC(=O)NCc3ccc(-c4ccccc4)cc3)O[C@H](CO)[C@@H]1O2` it was -0.998% (inactive); in that of `O=C(O)C1CC=CCC1C(=O)NCCc1ccccc1` (stereo not drawn), 104% (active); in that of `COc1ccc2[nH]c(=O)c(CN(Cc3cccnc3)S(=O)(=O)c3ccccc3F)cc2c1`, -38.6% (inactive).
In the case of `C[C@H]1CN([C@@H](C)CO)C(=O)c2cc(-c3cccc(C(=O)N(C)C)c3)cnc2O[C@H]1CN(C)S(=O)(=O)c1ccccc1` it was -7.9% (inactive); in that of `CCOC(=O)CSc1nc2ccc(C)cc2[nH]1`, 11.3% (inactive).
For `CNC(=S)N/N=C/c1ccc(OCc2ccccc2)c(Br)c1` the value was 10.8% (inactive).
On to `CCCC(=O)N(CCc1ccccc1)Cc1nc2ccccc2c(=O)[nH]1`, for which the rescue of ATP level is 4.48% (inactive).
For `Oc1ccc(-c2onc3ccc(Cl)cc23)cc1` the value was 108% (active); for `COCC(=O)Nc1ccc2c(c1)[C@H]1C[C@H](CC(=O)NCc3cccnc3)O[C@H](CO)[C@H]1O2`, -1.76% (inactive).
In the case of `O=C(CCl)NNc1nc(-c2ccccc2)c2cc(Cl)ccc2n1` it was 16.4% (inactive); in that of `COCC(=O)Nc1ccc2c(c1)C(=O)N(C)[C@@H]1CC[C@H](CC(=O)NCC3CCCCC3)O[C@H]1CO2`, 13.3% (inactive); in that of `CC(=N\NC(=O)c1cc(Br)ccc1O)/C(=N/O)C(=O)Nc1ccccc1`, -1.86% (inactive).
`C[C@H]1CN([C@@H](C)CO)C(=O)c2cc(NC(=O)C3CCCCC3)ccc2O[C@H]1CN(C)C(=O)Nc1ccccc1`: the rescue of ATP level was 6.29% (inactive).
As for `COc1ccc(-n2nnnc2CNC(=O)c2ccc3ccccc3c2)cc1`, the rescue of ATP level was -15.7% (inactive).
With `CCOc1ccc(NC(=O)c2ccc(NC(=O)COC(=O)c3ccc(NC(=O)CC#N)cc3)cc2)cc1`, the rescue of ATP level is -8.99% (inactive).
`CO[C@@H]1CN(C)C(=O)c2ccc(NC(=O)c3cccc(Oc4ccccc4)c3)cc2OC[C@H](C)NC[C@@H]1C`: the rescue of ATP level was -3.89% (inactive).
In the case of `Cc1cc(NC(=O)c2cc(-c3cccs3)on2)nn1Cc1ccc(Cl)cc1`, the rescue of ATP level was 143% (active).
For `CCS(=O)(=O)N1CCC(C(=O)N2CCN(c3ccccc3)CC2)CC1` the value was 2.16% (inactive); for `C=CCNC(=S)N/N=C/c1ccc(C)s1`, 5.1% (inactive).
For `CCOc1ccc(C(=O)Nc2ccc(S(=O)(=O)Nc3cc(C)on3)cc2)cc1` the value was 10.8% (inactive); for `OCCNc1nc(Nc2ccc(Cl)c(Cl)c2)nc2ccccc12`, -27.5% (inactive); for `CCS(=O)(=O)Nc1ccc2c(c1)C(=O)N(C)[C@@H]1CC[C@H](CC(=O)N[C@H]3CCN(Cc4ccccc4)C3)O[C@@H]1CO2`, 10.9% (inactive).
Regarding `O=C(NCC[C@@H]1CC[C@H](NC(=O)C2CCCCC2)[C@@H](CO)O1)Nc1ccc(Cl)cc1`, the rescue of ATP level is -9.47% (inactive).
As for `O=C(C[C@H]1C=C[C@@H](NC(=O)C2CCOCC2)[C@@H](CO)O1)NCC1CCCCC1`, the rescue of ATP level was -2.92% (inactive).
For `CO[C@@H]1CN(C)C(=O)c2ccc(NC(=O)NC(C)C)cc2OC[C@H](C)N(Cc2ccc(-c3ccccn3)cc2)C[C@H]1C` the value was 16.4% (inactive); for `COCC(=O)Nc1ccc2c(c1)OC[C@H](C)N(C(=O)c1cnccn1)C[C@@H](C)[C@H](OC)CN(C)C2=O`, 3.92% (inactive).
For the compound `CC1=CC(=O)C=CC1(C)C(Cl)(Cl)Cl` (stereo not drawn), the rescue of ATP level is 112% (active).
For `CCC(=O)N[C@H]1CC[C@H](CCn2cc(-c3cccc(OC)c3)nn2)O[C@H]1CO` the value was -2.48% (inactive); for `CCc1ccc(N2CC(C(=O)Nc3ccc(S(=O)(=O)Nc4nccs4)cc3)CC2=O)cc1` (stereo not drawn), 2.04% (inactive); for `C[C@@H]1CCCCO[C@@H](CN(C)C(=O)NC2CCCCC2)[C@H](C)CN([C@H](C)CO)C(=O)c2cc(NC(=O)Nc3cccc4ccccc34)ccc2O1`, -71% (inactive).
For `Cc1noc(C)c1NC(=O)N(C)C[C@@H]1Oc2ccc(NS(=O)(=O)c3ccc(F)cc3)cc2CC(=O)N([C@@H](C)CO)C[C@H]1C` the value was -7.19% (inactive); for `COc1ccc2nc(N3C(=O)C(O)=C(C(=O)c4ccco4)C3c3ccco3)sc2c1` (stereo not drawn), 9.9% (inactive).
In the case of `C/C=C/c1ccc2c(c1)O[C@H](CN(C)C(=O)C1CCCCC1)[C@@H](C)CN([C@@H](C)CO)S2(=O)=O` it was 2.75% (inactive); in that of `CC1(C)Cc2cccc(OCC(N)=O)c2O1`, 113% (active); in that of `C[C@H]1CN([C@@H](C)CO)C(=O)CCCn2nncc2CO[C@H]1CN(C)Cc1cccc(C(=O)O)c1`, -4.85% (inactive).
On to `C[C@H]1CCCCO[C@@H](CN(C)C(=O)Nc2cccc3ccccc23)[C@@H](C)CN([C@@H](C)CO)C(=O)c2cc(NS(=O)(=O)c3ccc(Cl)cc3)ccc2O1`, for which the rescue of ATP level is 125% (active).
For `O=C(c1cc(-c2ccc(F)cc2)on1)N1CCN(c2ccc(F)cc2)CC1` the value was -7.85% (inactive); for `CC(C)COC(=O)C1C2C=CC3(CN(C(C)c4ccc(Br)cc4)C(=O)C13)O2` (stereo not drawn), 4.94% (inactive); for `COCC(=O)Nc1ccc2c(c1)OC[C@H](C)N(C(=O)Cc1ccccn1)C[C@H](C)[C@@H](OC)CN(C)C2=O`, 9.72% (inactive).
Regarding `Cc1cccc2c(=O)n3c(nc12)CCCCC3`, the rescue of ATP level was 66.7% (active).
On to `CC(C)OCCCNC(=O)CN1C(=O)/C(=C/c2ccccc2F)Oc2ccccc21`, for which the rescue of ATP level was -11.5% (inactive).
In the case of `COc1cccc(S(=O)(=O)N[C@H]2C=C[C@H](CC(=O)NC3Cc4ccccc4C3)O[C@@H]2CO)c1` it was 4.32% (inactive).
For `O=C(COC(=O)c1cc(S(=O)(=O)N2CCOCC2)ccc1F)NC1CC1` the value was -0.144% (inactive); for `O=C(CN1CCOCC1)N[C@@H]1CC[C@H](CCNS(=O)(=O)c2ccccc2F)O[C@H]1CO`, 14.2% (inactive); for `COc1ccc(C2CC(=O)Nc3sc(=N)c4c(N)c(C#N)c(N)nc4c32)cc1OC` (stereo not drawn), -2.72% (inactive).
Consider `C[C@H]1CN([C@@H](C)CO)C(=O)c2cccc(NC(=O)Nc3ccc(C(F)(F)F)cc3)c2O[C@H]1CN(C)CC1CCCCC1`, for which the rescue of ATP level was 88.7% (active).
For `COc1ccc(OC)c(-c2csc(-c3cccs3)n2)c1` the value was -1.11% (inactive); for `COc1cccc(S(=O)(=O)Nc2ccc3c(c2)C(=O)N(C)C[C@@H](OC)[C@H](C)CN(C(=O)Cc2cccnc2)[C@H](C)CO3)c1`, 7.32% (inactive).
Regarding `COc1cc(C2C(C(=O)c3sc(C)nc3C)=C(O)C(=O)N2CCN(C)C)cc(OC)c1OC` (stereo not drawn), the rescue of ATP level is 116% (active).
In the case of `O=C(C[C@H]1C[C@@H]2c3cc(NC(=O)CC4CC4)ccc3O[C@@H]2[C@H](CO)O1)NCc1cccnc1` it was -11% (inactive).
With `COc1cccc(NC(=O)CN(C)C(=O)/C=C/c2cn(-c3ccccc3)nc2-c2cccs2)c1`, the rescue of ATP level was -0.997% (inactive).

Values taken from PubChem BioAssay AID602340 (Broad Institute, 2012).
